Drawing on ChEMBL document CHEMBL4513216, “Probing the Open Global Health Chemical Diversity Library for Multistage-Active Starting Points for Next-Generation Antimalarials” (ACS Infect Dis, 2020), this text covers INHIBITION for 75 compounds.

The structures appear in SMILES notation. The campaign covered roughly 69,000 compounds. About 8,600 (12%) showed an effect of 50% or more. This is one part of a sample in which strong results are shown more often than they occur.

This experiment deals with Plasmodium berghei. The experiment in a line: Screen against P. berghei liver stage (PbLuc), transformed with Luciferase, at 10uM. The experiment is classed as functional, HepG2. The following applies: tested at 10 uM.
Regarding `CCC(NS(=O)(=O)N1CCOCC1)c1ccccc1OC` (stereo not given), the INHIBITION is 4.41%.

On to `Cc1ccccc1OCCCC(=O)NC(C)c1nnc2n1CCC2` (stereo not given), for which the INHIBITION is on record as -24.2%.

In the case of `O=c1[nH]c2ccccc2c2c1CCO2`, the INHIBITION worked out at 30.7%.

Consider `Cc1cccc(CN2CCC3(CCN(c4ncccn4)C3)C2=O)c1` (stereo not given), for which the INHIBITION is -23.3%.

Turning to `CCN1CCN(C(=O)c2ccc3c(c2)OCC(=O)N3)[C@H]2CS(=O)(=O)C[C@H]21`, the INHIBITION is on record as 58.2%.

As for `Cn1cc(C(=O)Nc2ccnc(Oc3ccccc3)c2)ccc1=O`, the INHIBITION is reported as 16.8%.

Take `NC(=O)NCC1CCCCN1C(=O)c1cccc(Cl)c1` (stereo not given): the INHIBITION is -17.4%.

In the case of `CCOc1ccc(-c2nc(CN(C)Cc3c(C)noc3C)cs2)cc1`, the INHIBITION was 88.5%.

With `Cc1ccccc1OCCCC(=O)NCc1ccnc(O)c1`, the INHIBITION turned out to be 9.6%.

As for `CC(=O)N1CCN(Cc2ccc(F)cc2)CC2(CC(=O)N(C)C2)C1` (stereo not given), the INHIBITION is listed as -6.05%.

Turning to `O=c1cc(Cn2ccnc2)nc2n1CCCN(Cc1cccs1)C2`, the INHIBITION is on record as 53.4%.

For the compound `CC(C)OCCC(=O)NCCc1csc(N2CCCC2)n1`, the INHIBITION amounted to 48.3%.

For the compound `CN(Cc1ccccc1)c1ncccc1CNC1CCSCC1`, the INHIBITION was 51.8%.

Turning to `Cc1sc(C(=O)N(C)S(C)(=O)=O)cc1-c1ccc(F)cc1`, the INHIBITION came to 13.3%.

On to `COCC1COCCC12CCN(C(=O)COc1ccccc1)CC2` (stereo not given), for which the INHIBITION was -10.3%.

As for `O=C(c1ccc2cc[nH]c2c1)N1CCCN(Cc2cscn2)CC1`, the INHIBITION is given as 13.6%.

`Cc1nn(C2CCS(=O)(=O)C2)c(O)c1Cc1cccc(Cl)c1` (stereo not given): the INHIBITION is recorded as 28.5%.

As for `COCCNC(=O)NCc1cc(-c2cccs2)n(C2CCCC2)n1`, the INHIBITION came out at 43.9%.

As to `Cc1nc(CN2CCCN(C(=O)c3c(C)oc(C)c3C)CC2)cs1`, the INHIBITION was found to be -4.16%.

Regarding `O=C(O)CCCC(=O)NCC1(O)CCN(c2ccnc3cccnc23)C1` (stereo not given), the INHIBITION came to 17.25%.

As to `Cc1nc(C)n(CC2CCCN(CC(=O)Nc3nnc(C)s3)C2)n1` (stereo not given), the INHIBITION came out at 33.25%.

As for `CCN1CCC(CC(=O)NCc2cc(C)nn2C)CC1`, the INHIBITION worked out at -6.59%.

Regarding `O=C(Cc1csc(-c2ccco2)n1)N1CCSCC1`, the INHIBITION was determined as -5.25%.

With `Cc1cc(NCCS(C)(=O)=O)nc2cc3c(cc12)CCC3`, the INHIBITION worked out at 41.5%.

In the case of `CNC(=O)C(C)(C)NC(=O)c1cc(COc2ccccc2OC)[nH]n1`, the INHIBITION is 63.7%.

On to `Cc1ccc(N2CCC3(CCN(C(=O)c4ccsc4)C3)CC2)nn1`, for which the INHIBITION is recorded as 36.4%.

In the case of `CN(C)C(=O)c1n[nH]c2c1CCN(Cc1nccs1)C2`, the INHIBITION is on record as -53.6%.

Consider `Cc1oncc1C(=O)N1CCC2(CC1)CN(S(C)(=O)=O)c1ccccc12`, for which the INHIBITION is listed as -13.4%.

Take `c1cncc(COC[C@@H]2CCC[C@]23CNCCO3)c1`: the INHIBITION came out at 22.2%.

Turning to `CC1CN(C)c2ccccc2CN1CCn1cncn1` (stereo not given), the INHIBITION stood at 38%.

In the case of `CC(Nc1nc2c(cnn2C)c(=O)[nH]1)c1ccc2c(c1)CCCC2` (stereo not given), the INHIBITION is on record as 51%.

On to `c1csc(CN2CC(c3nc(-c4cnccn4)no3)C2)c1`, for which the INHIBITION is reported as -12.6%.

Turning to `COc1cc(CC2CC(C(N)=O)=NO2)cc2c1OCO2` (stereo not given), the INHIBITION came to 16.3%.

Take `CCN(CC)C(=O)[C@@H]1C[C@H](N)CN1c1nnc(-c2ccccc2)s1`: the INHIBITION was found to be 56.3%.

As to `c1ccc2c(NCC3(N4CCOCC4)CCSC3)ncnc2c1` (stereo not given), the INHIBITION was 94.5%.

Take `COCC(=O)N1CCCC1c1cccc(Cc2ccccc2F)n1` (stereo not given): the INHIBITION came out at 24.4%.

On to `CC(c1ccc(F)cc1F)N1CCN(CCC(=O)O)CC1` (stereo not given), for which the INHIBITION worked out at -17.7%.

Consider `CN(C)S(=O)(=O)N1CCOC(c2cccc(-c3cncnc3)n2)C1` (stereo not given), for which the INHIBITION was 13%.

Take `Cc1cnn(CCNCC(O)COc2ccc(Cl)cc2Cl)c1` (stereo not given): the INHIBITION is reported as 66.7%.

On to `Cc1cc(C(=O)N2CCCC(C(=O)c3nccn3C)C2)c(=O)[nH]c1C` (stereo not given), for which the INHIBITION is recorded as 25.9%.

Take `CN(C)CC1CSCCCN1C(=O)c1ccc(-n2cccc2)cc1` (stereo not given): the INHIBITION is on record as 35.8%.

For the compound `COC1COC2(CCN(S(=O)(=O)c3ccc(F)cc3)CC2)C1` (stereo not given), the INHIBITION is on record as 32.1%.

Regarding `NC(=O)CN1CCc2c(Br)ccc(F)c2C1`, the INHIBITION is -15%.

Consider `CN(C)CC(=O)N1CCOCC(Cc2ccccn2)C1` (stereo not given), for which the INHIBITION was -20.6%.

Take `Cc1ccc(NC(=O)NCC2(O)CCCC2)cc1C`: the INHIBITION is on record as -108%.

Consider `COc1ccc([C@@H]2CN(Cc3cccnc3N)C[C@H]2N(C)C)cc1`, for which the INHIBITION is given as 30.3%.

Turning to `Cc1nc(-c2ncc(C(=O)NCCNc3ncccc3C)c(O)n2)cs1`, the INHIBITION is on record as 50.3%.

On to `Cc1noc2ncc(C(=O)NCC3CCCOC3)cc12` (stereo not given), for which the INHIBITION is recorded as -6.45%.

Take `CC(C)CCN1C2(CCN(Cc3nccs3)C2)c2ccccc2S1(=O)=O` (stereo not given): the INHIBITION is 78.8%.

For `CCOCCCNC(=O)C(NC(=O)Cc1cccs1)c1ccc(C)cc1` (stereo not given), the INHIBITION amounted to 54%.

With `COC[C@@]12CC[C@@H](N3CCOCC3)C[C@H]1CCN(c1cnccn1)C2`, the INHIBITION amounted to -15.1%.

As for `OCCn1cc(CN2CCN(CCOc3ccc(F)cc3)CC2)cn1`, the INHIBITION is 39.5%.

Consider `COCCOc1ccnc(-c2noc([C@@H]3CCCN3CC(C)C)n2)c1`, for which the INHIBITION amounted to -15.6%.

Consider `CN(C)C(=O)Cn1c2c(ccc1=O)CC(NCc1ccoc1)CC2` (stereo not given), for which the INHIBITION is on record as 8.31%.

`COc1ccccc1C(C)(C)NC(=O)Nc1ccc(F)c(C(N)=O)c1`: the INHIBITION is listed as -16.9%.

Turning to `Cc1cc(C(F)(F)F)c2c(=O)n(Cc3cc(C)on3)n(C)c2n1`, the INHIBITION is 42.1%.

On to `CN(CCc1cccs1)C(=O)Nc1cnn(CC2CCCO2)c1` (stereo not given), for which the INHIBITION turned out to be 6.33%.

Regarding `CC(C)NC(=O)C1CCc2nnc(C(C)(C)C)n21` (stereo not given), the INHIBITION turned out to be -15.5%.

Consider `O=C(CC1CN(Cc2ccccc2)CCO1)Nc1ccsc1` (stereo not given), for which the INHIBITION was 31.3%.

With `O=C(COc1cccc(F)c1)N1C[C@@H](O)[C@H](N2CCCC2)C1`, the INHIBITION worked out at 53.5%.

`Cc1ccccc1NC(=O)N1CC[C@@H]2CN(CC(C)C)S(=O)(=O)[C@@H]2CC1`: the INHIBITION is given as -13.4%.

With `Cc1ccc(C(=O)NCCC(C)C)cc1NS(C)(=O)=O`, the INHIBITION amounted to 18.6%.

As to `Cc1cc(NCCSc2nccn2C)n2nc(C)c(C)c2n1`, the INHIBITION was found to be 24.7%.

For `Cc1cc(C)n(CC2CCCN2CC(=O)N(C)CCC#N)n1` (stereo not given), the INHIBITION came out at 36.1%.

With `CC1=CCN(S(=O)(=O)c2cccc(C(=O)N3CCOCC3)c2)CC1`, the INHIBITION was determined as 37.1%.

In the case of `Cc1nnc(NC(=O)C2CSCN2C(=O)C2CCCC2)s1` (stereo not given), the INHIBITION is on record as 25.4%.

Regarding `Cc1cc(F)ccc1S(=O)(=O)NCC(O)c1cccn1C` (stereo not given), the INHIBITION turned out to be -1.99%.

Consider `CCS(=O)(=O)c1ccccc1N1CCC(NC(=O)C(C)C)CC1`, for which the INHIBITION came out at -25.8%.

As to `O=c1c2c[nH]c(N3CCCC3)nc-2cn1C1CCS(=O)(=O)C1` (stereo not given), the INHIBITION is reported as 42.1%.

Turning to `Cc1nc(C(=O)N2CCCC2c2c(C)nn(C)c2C)cs1` (stereo not given), the INHIBITION was 13.3%.

As to `c1cc(COC[C@@H]2CCC[C@@]23CNCCO3)ccn1`, the INHIBITION is on record as 68.2%.

Turning to `CC(C)c1nc2cc(NC(=O)c3n[nH]c4c3CCC4)ccc2n1C`, the INHIBITION was determined as 62.2%.

Take `Cc1cnc(CN2CCC(N(C)Cc3noc(C4CC4)n3)C2)o1` (stereo not given): the INHIBITION amounted to 33.3%.

Consider `CC(C)c1noc(CCC(=O)N2CCN(Cc3ccncc3)CC2)n1`, for which the INHIBITION was found to be 37.9%.

As to `CC(=O)Nc1ccc(Oc2cc(C)nc(C3CCNCC3)c2)cc1`, the INHIBITION was determined as 19.15%.
